Calls of active or inactive are those of the source. Calls follow the shape of the dose curve; as a rule, active = well fitted curve in the direction sought with a large enough effect in the repeat runs; inconclusive = weak or mixed curves; inactive = flat fitted curve, though single readings scatter.
Assay: qHTS assay to test for compound auto fluorescence at 590 nm (red) in HepG2 cells (AID 720674)
Settings: HepG2 autofluorescence, red 540/590 nm, 1 h; series mostly up to 91.3 µM
Description: U.S. Tox21 Program National Center for Advancing Translational Sciences [NCATS] NIH Chemical Genomics Center [NCGC] U.S. Environmental Protection Agency [EPA] National Institutes of Environmental Health Sciences [NIEHS] National Toxicology Program [NTP] U.S. Food and Drug Administration [FDA] Tox21 Assay Overview: Compound auto fluorescence often interferes with screening of the compound library against various biological targets and signaling pathways. Some of these compounds may have fluorophoric properties. Such properties may interfere with the assay outputs resulting in false positives and/or negatives. To decrease such complications and ensure the compound activities are relevant in terms of biological response, the Tox21 10K compound library was screened for auto fluorescence. From the fluorophores used as reporter signals in our screening assays, the auto fluorescence equivalencies of compounds against three fluorophores have been evaluated: Triamterene, Fluorescein and Rose Bengal sodium for blue, green and red fluorescence, respectively. The fluorescence intensities were measured using Excitation/Emission wavelengths at 405/460nm, 485/535nm and 540/590nm for blue, green and red labels, respectively. This assay includes the red fluorescence data.
Tox21 Assay Protocol Summary: 2,000 HepG2 cells in 5 uL of culture medium (MEM containing 10% FBS) per well were dispensed into black wall/clear bottom 1536-well plates using a Multidrop Combi Dispenser (ThermoFisher Scientific, Waltham, MA). The assay plates were incubated overnight at 37 C to allow cell attachment to the well bottom, followed by the transfer of 23 nL compound or DMSO vehicle by a pintool work station (Kalypsys , San Diego, CA). After the assay plates were incubated for 1 hr at 37 C and 5% CO2, fluorescence intensities in the assay plates were measured by an Envision (PerkinElmer, Shelton, CT) plate reader using three labels for measuring blue, green and red fluorescence at […] 460, 535 and 590 nm respectively.

Structure (SMILES) | outcome
COP(=S)(OC)Oc1ccc(Sc2ccc(OP(=S)(OC)OC)cc2)cc1 | inactive
O=NN(c1ccccc1)c1ccccc1 | inactive
CCOP(=O)(OCC)OCC | inactive
O=P(OCCCl)(OCCCl)OCCCl | inactive
Oc1ccc(Cl)cc1Cl | inactive
CCNc1nc(Cl)nc(NC(C)(C)C#N)n1 | inactive
O=C(O)CF | inactive
CCOP(=S)(OCC)OP(=S)(OCC)OCC | inactive
N#Cc1c(Cl)c(Cl)c(Cl)c(C#N)c1Cl | inactive
CC1=C(C(=O)Nc2ccccc2)SCCO1 | inactive
COc1ccc(C=O)cc1OC | inactive
C[C@]12CC[C@H]3[C@@H](CCC4=CC(=O)CC[C@@H]43)[C@@H]1CC[C@@H]2O | inactive
COP(=O)(NC(C)=O)SC (stereo not given) | inactive
CCOS(=O)(=O)OCC | inactive
CC(C)=CC1C(C(=O)OCN2C(=O)C3=C(CCCC3)C2=O)C1(C)C (stereo not given) | inactive
CS(=O)(=O)NC(=O)c1cc(Oc2ccc(C(F)(F)F)cc2Cl)ccc1[N+](=O)[O-] | inactive
CCCCOC(=O)COC(=O)c1ccccc1C(=O)OCCCC | inactive
O=[N+]([O-])c1ccc(Cl)c([N+](=O)[O-])c1 | inactive
[CH3][Sn]([Cl])([Cl])[Cl] | inactive
CC(C)CON=O | inactive

Structure (SMILES) | outcome
CNC(=O)CSP(=S)(OC)OC | inactive
Cn1c(-c2ccccc2)cc(-c2ccccc2)[n+]1C | inactive
CN(C)P(=O)(N(C)C)N(C)C | inactive
CNC(=S)S | inactive
CCOP(=S)(OCC)SCSC(C)(C)C | inactive
Cc1ccc([N+](=O)[O-])cc1 | inactive
Clc1ccccc1-c1nnc(-c2ccccc2Cl)nn1 | inactive
CCC(=O)Nc1ccc(Cl)c(Cl)c1 | inactive
C=CC(=O)OCC(CC)(COC(=O)C=C)COC(=O)C=C | inactive
O=S(=O)(O)C(F)(F)C(F)(F)C(F)(F)C(F)(F)C(F)(F)C(F)(F)C(F)(F)C(F)(F)F | inactive
CC1CC(=O)O1 (stereo not given) | inactive
O=C1Nc2ccc(Cl)cc2C(c2ccccc2)=NC1O (stereo not given) | inactive
C=CC(Cl)CCl (stereo not given) | inactive
Oc1ccc(Cl)cc1Cc1ccccc1 | inactive
ClC(Cl)(Cl)Br | inactive
C[N+](C)(C)CC(=O)O | inactive
Nc1ncn[nH]1 | inactive
CC(O)CN(CC(C)O)CC(C)O (stereo not given) | inactive
Clc1ccc(C(Cl)(Cl)Cl)cc1 | inactive
CCCCOCC1CO1 (stereo not given) | inactive

From PubChem BioAssay (Tox21)
